From PubChem
An excerpt weighted towards active compounds, which were near 3.3% of everything screened.
PNC assembly inh: High Content Assay for Compounds that inhibit the Assembly of the Perinucleolar Compartment; PC3M PTB-GFP, PNC prevalence imaging, 16 h; active compounds read low; activity change (PNC), negative = inhibition, % at 10 µM; 140,000 compounds, 3.1% hits; AID 2417, 2010;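 active means readout at or below -70, meaning at least 70% loss of cells showing the perinucleolar compartment, a nuclear body marking cancer cells; inconclusive means readout between -30 and a set limit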;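 further: plate controls were DMSO wells for no effect and camptothecin positive control wells for full effect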
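PC3M cells stably expressing PTB-GFP, 750–1000 cells/well, treated 16 h at 37 °C with compound (23 nl of library stock), in duplicate. After paraformaldehyde fixation and Hoechst stain, imaged at 20x; PNC prevalence scored by image analysis.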
IMPase cell inh: qHTS Assay for Identifying the Cell-Membrane Permeable IMPase Inhibitors; inhibition (IP1 accumulation), % at 46.1 µM; CHO-M1 cells, IP1 accumulation, HTRF TR-FRET ratio; AID 901, 2007; Inositol monophosphatase 1 (Rattus norvegicus), P97697; 120,000 tested, under 10 active; active means well fitted curve in the direction sought with a large enough effect in the signal ratio, not every such curve was filed as active; inconclusive means small, poorly fitted or top-dose-only effect, or a change in a side signal; inactive means no such curve, though single readings can be large or run the other way; the % refers to the signal ratio;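 further: cells stimulated with carbachol in lithium chloride buffer; plate controls were DMSO basal wells for no effect and reference inhibitor wells for full effect; higher means more IMPase inhibition seen as more IP1 and lower FRET ratio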
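Elevated IP1 in lysates lowers TR-FRET signal (665/620 ratio and 620 channel reported). Cells were CHO-M1, given carbachol (50 uM as added) plus 50mM LiCl, pH 7.4, 30 min, 37C; compounds titrated up to 46 uM; AC50 by Hill equation.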
HTT ATP protect: qHTS Multiplex Assay to Identify Dual Action Probes in a Cell Model of Huntington: Cytoprotection (ATP); 230,000 compounds, 0.14% hits; PC12 HTT-Q103 induced, cytoprotection, ATP luminescence, 40 h; Potency, µM (top dose mostly 56.4 µM), for the others: cytoprotection (ATP increase), usual class: activators; further: potency means the concentration at half of the fitted maximal effect; % of control where 0% means no effect; nearly all actives have a fitted effect of over 45% in size
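ATP quantification (ATPlite) reports survival of PC12 cells in which tebufenozide, 100 nM final, switches on Htt exon 1 with 103 glutamines linked to GFP; compounds are titrated.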
NPSR antagonist: qHTS Assay for Antagonists of the Neuropeptide S Receptor: cAMP Signal Transduction; CHO-NPSR cells, cAMP TR-FRET, antagonist mode; Potency, µM (top dose mostly 38.3 µM), for the others: at the highest dose activity change, negative = inhibition, hits mostly inhibitors; Q6W5P4; 220,000 compounds, 1% hits; further: potency means the concentration at half of the fitted maximal effect; on the % scale 0 is the no-effect control and ±100 the full control effect; nearly all actives have a fitted effect of over 50% in size
ALOX12 inhib: qHTS Assay for Inhibitors of 12-hLO (12-human lipoxygenase) | Polyunsaturated fatty acid lipoxygenase ALOX12 (Homo sapiens), P18054 | purified 12-hLO, xylenol orange hydroperoxide absorbance | Potency, µM (top dose mostly 57.1 µM), for the others: top-dose activity change, negative = inhibition, hits mostly inhibitors | 150,000 compounds, 0.12% hits | AID 1452, 2008; further: potency means the concentration at half of the fitted maximal effect; on the % scale 0 is the no-effect control and ±100 the full control effect; nearly all actives have a fitted effect of over 55% in size
Target sequence (P18054 whole entry, looked up): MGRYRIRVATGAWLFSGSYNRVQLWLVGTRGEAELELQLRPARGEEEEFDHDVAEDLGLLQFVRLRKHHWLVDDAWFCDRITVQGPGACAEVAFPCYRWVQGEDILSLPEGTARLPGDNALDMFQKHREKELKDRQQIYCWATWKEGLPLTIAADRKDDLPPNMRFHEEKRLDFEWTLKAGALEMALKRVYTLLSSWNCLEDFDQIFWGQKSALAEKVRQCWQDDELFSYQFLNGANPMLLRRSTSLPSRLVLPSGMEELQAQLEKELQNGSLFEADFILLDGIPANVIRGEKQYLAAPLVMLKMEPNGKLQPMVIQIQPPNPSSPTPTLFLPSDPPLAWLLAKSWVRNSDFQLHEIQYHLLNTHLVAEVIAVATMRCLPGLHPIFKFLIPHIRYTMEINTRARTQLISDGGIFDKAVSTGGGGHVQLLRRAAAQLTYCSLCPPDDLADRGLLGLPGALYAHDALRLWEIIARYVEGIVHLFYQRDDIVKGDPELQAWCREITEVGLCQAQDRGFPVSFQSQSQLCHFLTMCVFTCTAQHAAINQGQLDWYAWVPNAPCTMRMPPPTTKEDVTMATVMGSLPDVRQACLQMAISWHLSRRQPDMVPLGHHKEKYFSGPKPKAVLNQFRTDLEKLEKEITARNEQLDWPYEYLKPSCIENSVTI
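Hydroperoxide output read as Fe(III)-xylenol orange absorbance, 573-to-405 nm ratio, after 30 min reaction with 40 uM arachidonic acid. Enzyme: 150 nM purified human 12hLO, 15 min compound preincubation; 25 mM Hepes pH 7.0, room temperature.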
HTT aggregate: qHTS Multiplex Assay to Identify Dual Action Probes in a Cell Model of Huntington: Aggregate Formation (GFP); 220,000 compounds, 1.1% hits; Potency, µM (doses to about 46.1 µM), without a hit: at the highest dose activity change, negative = inhibition, hits mostly inhibitors; PC12 HttQ103-GFP aggregates, Acumen cytometry, 40 h; further: potency means the concentration at half of the fitted maximal effect; on the % scale 0 is the no-effect control and ±100 the full control effect; nearly all actives have a fitted effect of over 60% in size
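PC12/HTTQ103-GFP, ecdysone-inducible; teb 100 nM; cpd qHTS titration; GFP aggregates read on laser cytometer, Ex 488/Em 500-530 nm.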
Active calls of the source: *; ? = inconclusive; / = no result given; [ ] = another dose, or the depositor's remark. Unless noted, the call rests on the fitted dose curve; in most records, active means well fitted curve in the direction sought with a large enough effect; inconclusive means small, poorly fitted or top-dose-only effect, or another doubt; inactive means no such curve, though single readings can be large; an effect the other way counts as inactive or inconclusive.

SMILES | PNC assembly inh | IMPase cell inh | HTT ATP protect | NPSR antagonist | ALOX12 inhib | HTT aggregate
CCOC(=O)CC(NCc1ccc(OC)c(OCC)c1)c1ccc(C)cc1 (stereo not drawn) | / | / | -37% | -25% | / | -10%
CC1=C(\C=C/C(C)=C/C=C\C(C)=C\CO)C(C)(C)CCC1 | / | / | 14% | / | / | /
COc1cc2c(cc1OC)C(c1ccc(-c3ccc(Cl)c(Cl)c3)o1)=NCC2 | ? | 20 | 8%[10 µM] | ? | -29% | 8.9µM*
CC(C)c1nc2sc3c(N4CCCCC4)ncnc3c2c2c1CCCC2 | / | 8 | / | / | / | /
COc1ccc(S(=O)(=O)Nc2cc3c(cc2NCc2ccccc2)n(C)c(=O)n3C)cc1OC | / | 5 | / | / | / | /
Cc1ccc2nc(NC(=O)CSc3ncnc4c3oc3ccccc34)sc2c1 | -108* | -2 | 2%[10 µM] | 0%[46.1 µM] | 2% | 1%
CC(=O)N1CCc2c(sc3c2c(=O)n(-c2ccccc2)c(=O)n3Cc2ccccc2Cl)C1 | -114* | / | / | -17% | -1% | 27%
c1ccc2nc(-c3ccc4c(c3)OCO4)ccc2c1 | / | / | -88% | 10% | / | -7%
Cc1ccccc1C(=O)Nc1ccc(Br)c(C)n1 | -107* | 4 | -10% | -6%[46.1 µM] | 4% | 3%
C=C1C(=O)[C@@]23[C@H](O)C[C@@H]4C(C)(C)CC[C@H](O)[C@]4(C)[C@@H]2C[C@H](O)[C@@H]1[C@H]3O | 0 | / | / | -3% | 0% | 3.2µM*
CCOC(=O)c1c(C)[nH]c(C)c1C(=O)CN1C(=O)NC2(CCC(C)CC2)C1=O (stereo not drawn) | ? | -5 | -24% | 1%[46.1 µM] | -1% | -12%
CN(C)c1ccc(NC(=O)/C=C/c2c(Cl)cccc2Cl)cc1 | -93* | -4 | -1%[10 µM] | -5% | -2% | -20%
COc1ccc(/C=C/c2ccncc2)cc1OC | -97* | ? | -9%[10 µM] | -8%[46.1 µM] | -3% | 4%
N#Cc1cc(Oc2cccnc2)c(Oc2cccnc2)cc1C#N | -111* | ? | 22% | 5%[46.1 µM] | 7% | 16%
CN(C)c1ccc(NC2=C(Cl)C(=O)c3ccccc3C2=O)cc1 | 26 | / | -23%[10 µM] | ? | -6% | 14µM*
COC(=O)c1c(NC(=O)CCCOc2ccc(C)cc2)sc2c1C(C(=O)OC)CC2 (stereo not drawn) | / | 13 | / | / | / | /
Cc1cc2ncc(-c3ccc(Cl)cc3)c(N)n2n1 | -108* | 11 | -25%[10 µM] | -18%[46.1 µM] | 1% | -2%
CS(=O)(=O)c1sc2nc(-c3cccs3)cc(-c3ccccc3)c2c1N | -27 | ? | 2%[10 µM] | 10µM* | -26% | 15%
CC(C)c1nc2sc3c(=O)[nH]cnc3c2c2c1CCC2 | -84* | / | 7%[10 µM] | 2% | 1% | 21%
CN(C)c1cc[n+](CC(=O)c2ccc(-c3ccccc3)cc2)cc1 | / | / | -77% | 21% | / | 16µM*
CCCn1c(=O)sc2cc(NC(=O)c3ccccc3OCC)ccc21 | / | 6 | / | / | / | /
Cc1ccc(N(CC(=O)NCc2ccco2)C(=O)CCC(=O)Nc2nccs2)cc1 | / | / | 17%[10 µM] | 3% | / | 1%[9.22 µM]
Cn1cccc1C(=O)N1CCC2(CCN(Cc3ccc(C#N)cc3)CC2)CC1 | / | / | -1% | / | 2% | /
COCCNC(=O)CN(C(=O)CCC(=O)Nc1ccccn1)c1ccc(F)cc1 | ? | 1 | -10% | ? | -2% | 1%
CCOc1ccccc1NC(=O)C(Cc1ccccc1)NS(=O)(=O)c1ccc(Br)s1 (stereo not drawn) | / | 2 | / | / | / | /
SMILES | PNC assembly inh | IMPase cell inh | HTT ATP protect | NPSR antagonist | ALOX12 inhib | HTT aggregate
CCC(CC)C(=O)Nc1cc([N+](=O)[O-])ccc1Cl | -116* | / | -11%[10 µM] | 14% | -4% | 23%
C[N+]1([C@H](CO)Cc2c[nH]c3ccccc23)Cc2ccccc2C1 | / | / | -10%[10 µM] | / | -1%[11.4 µM] | /
Cc1ccc2c(c1)nnn2C1CCN(S(=O)(=O)c2ccc(C(=O)N3C(C)CCCC3C)cc2)CC1 (stereo not drawn) | -16 | 15 | -65% | ? | 9% | 13µM*
Cc1ccc(OCC(=O)Nc2ccc(F)cc2)c([N+](=O)[O-])n1 | / | / | -1% | -2% | / | 6%
COCCNC(=O)CN(c1ccc(C)cc1)S(=O)(=O)c1ccccc1 | 39 | -3 | -8%[10 µM] | -12%[46.1 µM] | -2% | 3%
CCOc1cccc(-c2nnc3sc(C4CCCCC4)nn23)c1 | ? | -3 | -7% | ? | -13% | ?
COc1cc2c(cc1OC)CN(c1nc(CN3CCCCC3)nc3sc4c(c13)CCCC4)CC2 | ? | / | / | -27% | 2% | 28µM*
CCOC(=O)c1cnc(SCc2nc(N)nc(Nc3ccc(C)cc3)n2)nc1N | -81* | 5 | -12% | -12%[46.1 µM] | -15% | 6%
CCOC(=O)c1ccc(N2C(=O)C=CC2=O)cc1 | ? | 7 | -96% | ? | -8% | 22µM*
Cc1nc2scc(-c3cccs3)c2c(=O)n1CC(=O)O | -80* | -23 | 6% | -2%[46.1 µM] | 9% | -3%
CCN(CC)CCCNc1nc(-c2ccccc2)nc2ccccc12 | -100* | -6 | 1%[10 µM] | -1%[46.1 µM] | 16% | 13%
Cn1c(-c2ccco2)n[nH]c1=S | / | / | / | 4% | / | 13%
Cc1ccc(C(O)C2=CCCC2=O)cc1 (stereo not drawn) | / | / | -3% | / | / | /
N#CC(C#N)=C1C=CC=CN1/C(=C\c1ccco1)C(=O)c1ccc(-c2ccccc2)cc1 | -11 | 23 | 4%[10 µM] | -21% | -4% | 7.1µM*
Cc1cccc(NC(=O)CCc2ccccc2)c1 | / | / | -31% | 2% | / | 1%
CC(C)NC(=O)CSc1nnc(-c2ccc(F)cc2)c2ccccc12 | / | / | 13µM* | -57% | / | 25%
CCOC(=O)/C(=C\c1ccc(Cl)cc1)c1nc2sc(C)c(C)c2c(=O)[nH]1 | -7 | / | 3%[10 µM] | 7.9µM* | -7% | ?
c1nc(N2CCOCC2)c2[nH]cnc2n1 | / | / | 7%[0.074 µM] | / | / | /
COc1ccc(C(=O)N[C@H](C(=O)Nc2ccc(OC)nc2)C(C)C)cc1 | -112* | 1 | -4% | -8%[46.1 µM] | 0% | -1%
